Experimental data published in the supplement of paper PMC7411054.
Structures can show the parent of a compound that is named as a salt.

Legend:
Details in all cases: treatment time: 24 h
[1] = tested on: A549-ACTB-RAB5A; assay: lowest phenotypically active concentration; higher = less potent
In short: (§1)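 Fifteen gene-edited A549, HepG2 and WPMY1 reporter lines (BFP segmentation plus GFP and RFP/FusionRed markers) were treated at 0.3, 1, 3 or 9 µM for 24 h, four wells each, then imaged live. Live-cell features per well were normalised to DMSO control wells. Deviation required ≥3 of 4 wells beyond the 95th percentile of DMSO Euclidean distances, and reproducibility required median replicate Pearson correlation above the 95th percentile of non-replicates. Phenotypic activity needed both criteria.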

[2] = tested on: A549-GM130-SQSTM1; assay: as above
In short: as §1

[3] = tested on: A549-TUBA1B-RELA; assay: as above
In short: as §1

[4] = tested on: HepG2-ACTB-RAB5A; assay: as above
In short: as §1

[5] = tested on: WPMY1-CANX-COX4; assay: as above
In short: as §1

[6] = tested on: A549-ACTB-RAB5A; assay: phenotypically active (imaging signature differs from DMSO and reproducible) at any of 0.3-9 uM (binary (1 = active, 0 = inactive)); higher = active
In short: as §1

[7] = tested on: A549-CANX-COX4; assay: as above
In short: as §1

[8] = tested on: A549-GM130-SQSTM1; assay: as above
In short: as §1

[9] = tested on: A549-TP53BP1-CLTA; assay: as above
In short: as §1

[10] = tested on: A549-TUBA1B-RELA; assay: as above
In short: as §1

[11] = tested on: HepG2-ACTB-RAB5A; assay: as above
In short: as §1

[12] = tested on: HepG2-CANX-COX4; assay: as above
In short: as §1

[13] = tested on: HepG2-GM130-SQSTM1; assay: as above
In short: as §1

[14] = tested on: HepG2-TP53BP1-CLTA; assay: as above
In short: as §1

[15] = tested on: HepG2-TUBA1B-RELA; assay: as above
In short: as §1

[16] = tested on: WPMY1-ACTB-RAB5A; assay: as above
In short: as §1

[17] = tested on: WPMY1-CANX-COX4; assay: as above
In short: as §1

[18] = tested on: WPMY1-GM130-SQSTM1; assay: as above
In short: as §1

[19] = tested on: WPMY1-TP53BP1-CLTA; assay: as above
In short: as §1

[20] = tested on: WPMY1-TUBA1B-RELA; assay: as above
In short: as §1

SMILES	lowest phenotypically active concentration [1] [µM]	lowest phenotypically active concentration [2] [µM]	lowest phenotypically active concentration [3] [µM]	lowest phenotypically active concentration [4] [µM]	lowest phenotypically active concentration [5] [µM]	phenotypically active [6]	phenotypically active [7]	phenotypically active [8]	phenotypically active [9]	phenotypically active [10]	phenotypically active [11]	phenotypically active [12]	phenotypically active [13]	phenotypically active [14]	phenotypically active [15]	phenotypically active [16]	phenotypically active [17]	phenotypically active [18]	phenotypically active [19]	phenotypically active [20]
CCCNCC(O)COc1ccccc1C(=O)CCc1ccccc1 (centres undefined) [propafenone]	9	9	9	9	9	1 (active)	0 (inactive)	1 (active)	1 (active)	1 (active)	1 (active)	0 (inactive)	0 (inactive)	0 (inactive)	1 (active)	1 (active)	1 (active)	1 (active)	1 (active)	0 (inactive)
O=C(O)C[C@H](O)C[C@H](O)/C=C/c1c(C2CC2)nc2ccccc2c1-c1ccc(F)cc1 [Pitavastatin calcium]	1	9	–	1	1	1 (active)	0 (inactive)	1 (active)	1 (active)	0 (inactive)	1 (active)	1 (active)	1 (active)	1 (active)	1 (active)	1 (active)	1 (active)	1 (active)	1 (active)	1 (active)
O=C(NOCC1CC1)c1ccc(F)c(F)c1Nc1ccc(I)cc1Cl	≤ 0.3	1	9	≤ 0.3	–	1 (active)	0 (inactive)	1 (active)	1 (active)	1 (active)	1 (active)	1 (active)	1 (active)	1 (active)	1 (active)	0 (inactive)	0 (inactive)	0 (inactive)	0 (inactive)	0 (inactive)
CC/C(=C(\CC)c1ccc(O)c(CN(CC)CC)c1)c1ccc(O)c(CN(CC)CC)c1	≤ 0.3	≤ 0.3	≤ 0.3	1	1	1 (active)	0 (inactive)	1 (active)	1 (active)	1 (active)	1 (active)	0 (inactive)	1 (active)	1 (active)	1 (active)	1 (active)	1 (active)	1 (active)	1 (active)	1 (active)
COc1cc(OC)c2cc(-c3ccncc3)cnc2c1 [DMPQ dihydrochloride]	9	9	–	–	9	1 (active)	0 (inactive)	1 (active)	1 (active)	0 (inactive)	0 (inactive)	1 (active)	0 (inactive)	0 (inactive)	0 (inactive)	0 (inactive)	1 (active)	0 (inactive)	1 (active)	0 (inactive)
CC(C)COCC(CN(Cc1ccccc1)c1ccccc1)N1CCCC1 (centres undefined) [bepridil]	9	9	9	9	9	1 (active)	0 (inactive)	1 (active)	1 (active)	1 (active)	1 (active)	1 (active)	1 (active)	1 (active)	1 (active)	0 (inactive)	1 (active)	1 (active)	1 (active)	0 (inactive)
Cc1noc(C)c1-c1ccc2c(c1)nc(CCc1ccc(OCCCN(C)C)cc1)n2CCN1CCOCC1	9	3	3	9	9	1 (active)	0 (inactive)	1 (active)	1 (active)	1 (active)	1 (active)	1 (active)	1 (active)	1 (active)	1 (active)	1 (active)	1 (active)	1 (active)	1 (active)	1 (active)
Cc1cc(Nc2ccc(NC(=O)c3ccc(Nc4ccnc5ccccc45)cc3)cc2)nc(N)n1	1	1	1	9	–	1 (active)	0 (inactive)	1 (active)	1 (active)	1 (active)	1 (active)	0 (inactive)	1 (active)	1 (active)	1 (active)	1 (active)	0 (inactive)	1 (active)	1 (active)	1 (active)
NC(=O)c1cccc(-c2cc(Nc3ccc(OC(F)(F)F)cc3)ncn2)c1	9	9	9	–	–	1 (active)	0 (inactive)	1 (active)	1 (active)	1 (active)	0 (inactive)	0 (inactive)	1 (active)	0 (inactive)	0 (inactive)	1 (active)	0 (inactive)	1 (active)	1 (active)	0 (inactive)
CC#CC(=O)N1CCC[C@H]1c1nc(-c2ccc(C(=O)Nc3ccccn3)cc2)c2c(N)nccn12 [acalabrutinib]	9	9	–	–	–	1 (active)	0 (inactive)	1 (active)	0 (inactive)	0 (inactive)	0 (inactive)	0 (inactive)	0 (inactive)	0 (inactive)	0 (inactive)	0 (inactive)	0 (inactive)	0 (inactive)	0 (inactive)	0 (inactive)
Cc1ccc(NC(=O)c2cccc(N(C)C)c2)cc1NC(=O)c1ccc(O)cc1	3	3	3	–	–	1 (active)	0 (inactive)	1 (active)	1 (active)	1 (active)	0 (inactive)	0 (inactive)	0 (inactive)	0 (inactive)	0 (inactive)	1 (active)	0 (inactive)	0 (inactive)	0 (inactive)	0 (inactive)
O=S(=O)(c1cccc2cnccc12)N1CCCNCC1 [fasudil]	3	9	3	9	3	1 (active)	0 (inactive)	1 (active)	1 (active)	1 (active)	1 (active)	1 (active)	1 (active)	1 (active)	1 (active)	1 (active)	1 (active)	1 (active)	0 (inactive)	1 (active)
N#C/C(=C(/N)Sc1ccc(N)cc1)c1ccccc1C(F)(F)F	3	3	–	3	–	1 (active)	0 (inactive)	1 (active)	1 (active)	0 (inactive)	1 (active)	1 (active)	1 (active)	1 (active)	1 (active)	0 (inactive)	0 (inactive)	0 (inactive)	1 (active)	0 (inactive)
Cn1cc(CCn2cnc(-c3cnn(C)c3)c2-c2ccc(C#N)cc2)cn1	9	9	–	–	–	1 (active)	0 (inactive)	1 (active)	0 (inactive)	0 (inactive)	0 (inactive)	0 (inactive)	0 (inactive)	0 (inactive)	0 (inactive)	0 (inactive)	0 (inactive)	0 (inactive)	0 (inactive)	0 (inactive)
CN1CCN(c2ccc(-c3cccc(CN4CCOCC4)c3)cc2NC(=O)c2c[nH]c(=O)cc2C(F)(F)F)CC1	9	9	9	–	9	1 (active)	0 (inactive)	1 (active)	0 (inactive)	1 (active)	0 (inactive)	0 (inactive)	1 (active)	1 (active)	1 (active)	0 (inactive)	1 (active)	1 (active)	1 (active)	1 (active)
CC(CN(C)C)CN1c2ccccc2CCc2ccccc21 (centres undefined) [trimipramine]	9	9	9	9	9	1 (active)	0 (inactive)	1 (active)	0 (inactive)	1 (active)	1 (active)	0 (inactive)	0 (inactive)	0 (inactive)	1 (active)	1 (active)	1 (active)	1 (active)	0 (inactive)	0 (inactive)
COc1cc(C(C)=O)ccc1OCCCN1CCC(c2noc3cc(F)ccc23)CC1 [iloperidone]	3	9	3	–	–	1 (active)	0 (inactive)	1 (active)	0 (inactive)	1 (active)	0 (inactive)	0 (inactive)	0 (inactive)	0 (inactive)	0 (inactive)	0 (inactive)	0 (inactive)	0 (inactive)	0 (inactive)	0 (inactive)
Cc1cc(CS(=O)(=O)c2ccccc2)cc(OCc2ccc(CN3CCC[C@@H]3CO)cc2)c1 [PF 543 hydrochloride]	9	9	9	9	–	1 (active)	0 (inactive)	1 (active)	0 (inactive)	1 (active)	1 (active)	0 (inactive)	1 (active)	1 (active)	0 (inactive)	1 (active)	0 (inactive)	0 (inactive)	0 (inactive)	0 (inactive)
Fc1ccc([C@@H]2CCNC[C@H]2COc2ccc3c(c2)OCO3)cc1 [paroxetine]	3	3	3	9	9	1 (active)	0 (inactive)	1 (active)	0 (inactive)	1 (active)	1 (active)	0 (inactive)	1 (active)	1 (active)	1 (active)	1 (active)	1 (active)	1 (active)	1 (active)	1 (active)
N#Cc1cccc(-c2c[nH]c3ncnc(N4CCOCC4)c23)c1	9	9	9	3	9	1 (active)	0 (inactive)	1 (active)	0 (inactive)	1 (active)	1 (active)	1 (active)	1 (active)	1 (active)	1 (active)	1 (active)	1 (active)	0 (inactive)	1 (active)	0 (inactive)
O=c1cc(N2CCOCC2)oc2c(-c3cccc4c3sc3ccccc34)cccc12	1	1	3	1	1	1 (active)	0 (inactive)	1 (active)	0 (inactive)	1 (active)	1 (active)	1 (active)	1 (active)	1 (active)	1 (active)	1 (active)	1 (active)	1 (active)	1 (active)	1 (active)
